Screening data as filed in PubChem.
A selection: hits, their analogues and other compounds. The true share with any hit is near 17%.
HT1080 IDH1KD tx: qHTS for induction of synthetic lethality in tumor cells producing 2HG: qHTS for the HT-1080-IDH1KD cell line; HT-1080 IDH1 knockdown viability, ATP luminescence, 48 h; Potency, µM (titrated, usually from 46.1 µM), for the others: at the highest dose activity, negative = toxicity, most hits filed as cytotoxic; hit rate 2% among 360,000;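 note: 0% = DMSO wells and -100% = cell-free medium wells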
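Viability of IDH1-knockdown HT-1080 fibrosarcoma cells was assessed by CellTiter-Glo after 48 h at 37 °C with titrated compound; concentration-effect curves were classified by fit quality and response size.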
TDP1 cell noCPT: qHTS for Inhibitors of human tyrosyl-DNA phosphodiesterase 1 (TDP1): qHTS in cells in absence of CPT | DT40 Tdp1-/- hTDP1 cells, no CPT, ATP luminescence, 48 h | Potency, µM (titrated, usually from 46.2 µM), for inactives: at the top dose activity change, negative = growth inhibition, usual class: inhibitors | hit rate 15% among 420,000 | AID 686978, 2013; note: % is set by controls: 0 for no effect and ±100 for the full control effect; nearly all actives have a fitted effect of over 55% in size
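Stably hTDP1-transfected Tdp1-null chicken DT40 cells were treated with library compounds minus camptothecin and grown for at least 48 hr at 37 °C, after which cellular ATP was quantified by luminescence.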
TDP1 cell CPT: qHTS for Inhibitors of human tyrosyl-DNA phosphodiesterase 1 (TDP1): qHTS in cells in presence of CPT | AID 686979, 2013 | hit rate 12% among 420,000 | Potency, µM (series often up to 46.2 µM), inactives show top-dose activity change, negative = growth inhibition, most hits filed as inhibitors | chicken DT40 Tdp1-/-;hTDP1 cells + 20 nM CPT, ATP luminescence, 48 h; note: % is set by controls: 0 for no effect and ±100 for the full control effect; nearly all actives have a fitted effect of over 55% in size
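Cell growth measured by CellTiter-Glo luminescence after a minimum 48 h, 37 C compound exposure with 20 nM CPT in Tdp1-knockout DT40 cells stably expressing hTDP1, seeded 400/well; qHTS titration format.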
HepG2 viability: qHTS for Inhibitors of TGF-b: Cytotox Counterscreen | HepG2 CAGA-GFP viability, ATP luminescence, 18 h | Potency, µM (series often up to 46.1 µM), for the others: at the highest dose activity change, negative = cytotoxicity, usual class: cytotoxic | hit rate 0.76% among 410,000
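CellTiter-Glo luminescence gave cytotoxicity after 18 hours at 37 degrees C. The cells were HepG2 CAGA-GFP in 1% FBS DMEM, stimulated with 500 pg/mL TGF-beta after compound addition. %Activity was normalised to no-cell wells (complete cell-killing) and DMSO (no toxicity), and curves were fitted and classified.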
TGFb SMAD3 inh: qHTS for Inhibitors of TGF-b | AID 588855, 2011 | HepG2 CAGA-GFP TGF-b/SMAD3 reporter, GFP fluorescence, 18 h; TGF-beta stimulated, 500 pg/mL final | hit rate 1.2% among 410,000 | Potency, µM (doses to about 46.1 µM), for inactives: at the highest dose activity, negative = inhibition, most hits filed as inhibitors; note: % is set by controls: 0 for no effect and ±100 for the full control effect; nearly all actives have a fitted effect of over 65% in size
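HEPG2 CAGA-GFP cells (1000/well, DMEM with 1% FBS) were pre-incubated 2 h at 37 degrees C, given compound by pin tool, then stimulated with TGF-beta at 500 pg/mL final for 18 h before per-cell GFP fluorescence imaging.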
HT1080-NT tox: qHTS for induction of synthetic lethality in tumor cells producing 2HG: qHTS for the HT-1080-NT fibrosarcoma cell line | HT-1080-NT fibrosarcoma viability, CellTiter-Glo ATP luminescence, 48 h | hit rate 1.6% among 360,000 | Potency, µM (titrated, usually from 46.1 µM), inactives show top-dose activity, negative = less viability, actives largely listed as cytotoxic;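 note: NT is the 2HG producing partner of a matched IDH1 knockdown line; 0% = DMSO-treated cells and -100% = media-only wells without cells; nearly all actives have a fitted effect of over 55% in size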
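Read-out is CellTiter-Glo luminescence after 10 minutes at room temperature, following 48 hours' compound treatment of HT-1080-NT cells (750 cells/well, RPMI, 5% FBS, 37 degrees C).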
Active calls of the source: *; ? = inconclusive; . = not tested or not shown. Calls come from the whole dose curve; as a rule, active = well fitted curve in the direction sought with a large enough effect; inconclusive = small, poorly fitted or top-dose-only effect, or another doubt; inactive = no such curve, though single readings can be large; an effect the other way counts as inactive or inconclusive. Potency is the fitted concentration of half-maximal effect.

SMILES	HT1080 IDH1KD tx	TDP1 cell noCPT	TDP1 cell CPT	HepG2 viability	TGFb SMAD3 inh	HT1080-NT tox
CC(C)(C)C(=O)CSc1ncnc2c1cnn2Cc1ccccc1	-13%	15µM*	-11%	-12%	-1%	-7%
CC(/C=C/c1ccccc1)=N\NC(N)=S	-14%	21µM*	18µM*	-10%	?	3%
OC(c1ccc2ccccc2c1)c1ncc(-c2ccc(C(F)(F)F)cc2)[nH]1 (stereo not drawn)	?	?	?	-36%	?	?
COc1cc2c(=O)c(S(=O)(=O)c3ccccc3)cn(CC(=O)Nc3ccccc3C)c2cc1OC	.	0%	-5%	-27%	-26%	.
NNC(=S)NC1CCCCC1	28%	5.8µM*	6.5µM*	1%	-2%	9%
c1ccc(NC2=NCCN2CCCC2CCCCC2)cc1	-27%	23µM*	16µM*	-14%	-12%	-27%
O=C(O)CCCCCN=Cc1c(O)c2ccccc2oc1=O	4%	4%	2%	10%	5%	3%
COC(=O)c1c(C)sc(-c2c(-c3ccc4c(c3)OCCO4)[nH]c3c2c(=O)[nH]c(=O)n3C)c1O	.	21µM*	?	3%	-3%	.
COC(=O)c1ccc(NS(=O)(=O)c2cc(-c3cc(C)no3)ccc2OC)cc1	.	2.9µM*	3.7µM*	-19%	-17%	.
NC(=O)C1CCN(c2nc(-c3cccc(Cl)c3)cs2)CC1	.	.	.	6.3µM*	?	.
COCOCCn1cc(CN2CCS(=O)(=O)N(Cc3ccc(-c4ccc(C)cc4)cc3)C(C)C2=O)nn1 (stereo not drawn)	-13%	15µM*	?	-15%	-1%	-12%
Cc1ccc(-n2c(=O)c3c4c(sc3n(CC(=O)c3ccc(Cl)cc3)c2=O)CCC4)cc1C	.	-13%	-6%	-42%	-27%	.
c1ccc(CSc2ncnc3sccc23)cc1	11%	11%	3%	-16%	-19%	10%
COc1cccc(N2C(=O)C3C(C2=O)C3(c2ccccc2)c2ccccc2)c1 (stereo not drawn)	-2%	?	-13%	1%	14%	-2%
O=C(NCc1c(O)ccc2ccccc12)c1ccccc1	5%	2%	-7%	-12%	-23%	-3%
CC(C)CCN1C(Nc2ccccc2)=NC[C@@H]1C	4%	?	-22%	-2%	?	7%
COC(=O)c1ccc(NC(=O)c2c(NCc3ccc(C)o3)sc3c2CCCC3)cc1	.	?	15µM*	-46%	0%	.
CCOC(=O)C1CCCN(C2=NC(=O)/C(=C/c3ccc(O)c(OC)c3)S2)C1 (stereo not drawn)	2%	?	?	-25%	9%	8%
Cc1cc(C)c(NC(=S)NC(NC(=O)c2ccccc2)C(Cl)(Cl)Cl)c(C)c1 (stereo not drawn)	?	5.8µM*	?	-49%	?	?
CCc1ccc(OCCNc2cc(N3CCNC(C)C3)ccc2[N+](=O)[O-])cc1 (stereo not drawn)	?	?	23µM*	11µM*	?	?
CC(=O)Nc1ccc(Nc2ccc(S(=O)(=O)C(F)(F)F)cc2[N+](=O)[O-])cc1	-21%	21µM*	?	0%	?	-15%
COc1ccc(CN2CCC2(C)C(=O)Nc2cnc3ccccc3c2)c2ccccc12 (stereo not drawn)	?	?	?	-28%	?	?
COCCN(CCOC)c1nc(-c2ccc(C)cc2)nc2ccccc12	-19%	18µM*	?	-14%	-21%	-29%
